From PubChem BioAssay (NCI)
Compounds without any hit were thinned out: in the full panel of roughly 79,000, 15% have a hit. Activity calls are given as the source filed them. Cut-off read from the data, not from the text of the source: active = growth inhibition above about 70%; inactive = the rest.

Legend:
[1] = NCI Yeast Anticancer Drug Screen. Data for the rad50 strain (AID 155);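 note: 0% = growth of vehicle-only cultures of the same strain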; details: S. cerevisiae rad50 strain growth inhibition, stronger effect = higher value
Method in brief: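 Yeast carrying a defined DNA repair defect were exposed to test compounds, and growth was compared with vehicle-treated controls to give percent inhibition.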

[2] = NCI Yeast Anticancer Drug Screen. Data for the mec2-1 strain (AID 157); details: S. cerevisiae mec2-1 strain, stronger effect = higher value
Method in brief: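 Strain: mec2-1 (DNA repair/cell cycle alteration). Compound exposure, then growth measured; inhibition expressed relative to vehicle.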

[3] = NCI Yeast Anticancer Drug Screen. Data for the sgs1 mgt1 strain (AID 161);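 note: 0% = growth of cultures given vehicle only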; details: S. cerevisiae sgs1 mgt1 strain, stronger effect = higher value
Method in brief: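 Inhibition of yeast growth, normalised to vehicle-treated controls, is reported for a strain bearing genetic alterations in DNA damage repair.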

[4] = NCI Yeast Anticancer Drug Screen. Data for the cln2 rad14 strain (AID 165);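 note: 0% = growth equal to vehicle treated cultures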; details: S. cerevisiae cln2 rad14 strain, stronger effect = higher value
Method in brief: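 Compounds are applied to the cln2 rad14 yeast strain, and growth is then compared with that of vehicle-treated cultures to give inhibition.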

[5] = NCI Yeast Anticancer Drug Screen. Data for the bub3 strain (AID 167); details: S. cerevisiae bub3 mutant strain, stronger effect = higher value
Method in brief: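 Compounds were applied to a genetically altered yeast strain carrying a cell-cycle control defect. Growth inhibition was scored against vehicle-treated controls.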

[6] = NCI Yeast Anticancer Drug Screen. Data for the mlh1 rad18 strain (AID 175); details: S. cerevisiae mlh1 rad18 strain growth inhibition, stronger effect = higher value
Method in brief: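 Read-out is yeast growth inhibition, calculated against vehicle-only controls. The compound was applied to a strain engineered with DNA damage repair alterations.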

[7] = at 5.0 µM (retest, dose inferred, filed as 0.5)
[8] = at 50.0 µM (retest, dose inferred, filed as 5.0)

Measured: growth inhibition

CC(=O)OC1CCC2(C)C(C1)C(OC(C)=O)CC1C3CCC(c4cccc(=O)o4)C3(C)CCC12 (configuration not stated)
active: [1]; at 50.0 µM 85.1% | [2]; [8] 84% | [2]; at 50.0 µM 86.7% | [3]; [8] 72% | [3]; at 50.0 µM 84.8% | [4]; [8] 76% | [4]; at 50.0 µM 84.9% | [5]; [8] 79% | [5]; at 50.0 µM 81.2% | [6]; at 50.0 µM 85%
inactive: [1]; [7] 2% | [1]; [8] 64% | [2]; [7] 11% | [3]; [7] 17% | [4]; [7] 5% | [5]; [7] -2% | [6]; [7] -6% | [6]; [8] 66%

COc1ccc(/C=C2\C(=O)N(C)C(=O)c3cc(OC)c(OC)cc32)cc1OC
inactive: [1]; [7] 1% | [1]; [8] 12% | [1]; at 50.0 µM 61.4% | [2]; [7] 0% | [2]; [8] 16% | [2]; at 50.0 µM 47.5% | [3]; [7] -3% | [3]; [8] -4% | [3]; at 50.0 µM 62.9% | [4]; [7] 0% | [4]; [8] 19% | [4]; at 50.0 µM 46.6% | [5]; [7] 5% | [5]; [8] 32% | [5]; at 50.0 µM 39.5% | [6]; [7] 2% | [6]; [8] 19% | [6]; at 50.0 µM 65%

CC1C(C(=O)O)CC([N+](=O)[O-])C(Cl)C1[N+](=O)[O-] (configuration not stated)
active: [2]; [8] 83% | [2]; at 50.0 µM 87.4% | [3]; at 50.0 µM 82.1% | [5]; [8] 88% | [5]; at 50.0 µM 74.7% | [6]; [8] 93%
inactive: [1]; [7] 13% | [1]; [8] 60% | [1]; at 50.0 µM 20.9% | [2]; [7] -1% | [3]; [7] -5% | [3]; [8] 26% | [4]; [7] 15% | [4]; [8] 44% | [4]; at 50.0 µM 35.4% | [5]; [7] 11% | [6]; [7] 9% | [6]; at 50.0 µM 54.6%

COc1cc(C/C(=C/c2ccc(OC)c3occc23)[N+](=O)[O-])cc(OC)c1OC
active: [1]; [8] 100% | [1]; at 50.0 µM 70.6% | [2]; [8] 100% | [2]; at 50.0 µM 82.8% | [3]; [8] 99% | [3]; at 50.0 µM 82.9% | [4]; [8] 99% | [5]; [8] 97% | [6]; [8] 100% | [6]; at 50.0 µM 87.2%
inactive: [1]; [7] 18% | [2]; [7] 29% | [3]; [7] 31% | [4]; [7] 4% | [4]; at 50.0 µM 64.8% | [5]; [7] 12% | [5]; at 50.0 µM 60.7% | [6]; [7] 23%

Cc1ccc2ccc(C(Nc3ccccc3)c3ccncc3)c(O)c2n1 (configuration not stated)
active: [1]; [8] 92% | [1]; at 50.0 µM 90.8% | [2]; [8] 95% | [2]; at 50.0 µM 82.8% | [3]; [8] 87% | [4]; [8] 81% | [5]; [8] 92% | [5]; at 50.0 µM 81.1% | [6]; [8] 92% | [6]; at 50.0 µM 89%
inactive: [1]; [7] -6% | [2]; [7] -2% | [3]; [7] 4% | [3]; at 50.0 µM 43.5% | [4]; [7] -6% | [4]; at 50.0 µM 49.3% | [5]; [7] -7% | [6]; [7] -5%

C=CC[P+](CC[P+](CC=C)(c1ccccc1)c1ccccc1)(c1ccccc1)c1ccccc1
inactive: [1]; [7] -2% | [1]; [8] -3% | [1]; at 50.0 µM 2.6% | [2]; [7] -1% | [2]; [8] -4% | [2]; at 50.0 µM -0.25% | [3]; [7] -2% | [3]; [8] 1% | [3]; at 50.0 µM 16.6% | [4]; [7] -5% | [4]; [8] -10% | [4]; at 50.0 µM -31.6% | [5]; [7] -3% | [5]; [8] -3% | [5]; at 50.0 µM 6.8% | [6]; [7] 1% | [6]; [8] -1% | [6]; at 50.0 µM 52.2%

COC1/C=C/OC2(C)Oc3c(C)c(O)c4c(c3C2=O)C(=O)c2cnc(nc2C4=O)/C(C)=C\C=C\C(C)C(O)C(C)C(O)C(C)C(OC(C)=O)C1C (configuration not stated)
inactive: [1]; [7] 10% | [1]; at 50.0 µM 53.9% | [2]; [7] 17% | [2]; at 50.0 µM 55.2% | [3]; [7] 9% | [3]; at 50.0 µM 42.2% | [4]; [7] 36% | [4]; at 50.0 µM 56.1% | [5]; [7] 23% | [5]; at 50.0 µM 48.9% | [6]; [7] 20% | [6]; at 50.0 µM 50.9%
active: [1]; [8] 97% | [2]; [8] 99% | [3]; [8] 99% | [4]; [8] 97% | [5]; [8] 98% | [6]; [8] 98%

FC(F)(F)c1ccc(Nc2ccc(C(F)(F)F)cc2)cc1
inactive: [1]; [7] 9% | [2]; [7] -17% | [3]; [7] 12% | [4]; [7] -5% | [5]; [7] -3% | [6]; [7] 12%
active: [1]; [8] 100% | [1]; at 50.0 µM 99.6% | [2]; [8] 100% | [2]; at 50.0 µM 99.8% | [3]; [8] 100% | [3]; at 50.0 µM 99.6% | [4]; [8] 100% | [4]; at 50.0 µM 99.6% | [5]; [8] 99% | [5]; at 50.0 µM 99.7% | [6]; [8] 100% | [6]; at 50.0 µM 99.8%

CCN(CC)CC(O)CNc1ccc(NCC(O)CCl)c2c1C(=O)c1ccccc1C2=O (configuration not stated)
active: [1]; [7] 98% | [1]; [8] 98% | [2]; [7] 98% | [2]; [8] 98% | [3]; [7] 98% | [3]; [8] 98% | [4]; [7] 97% | [4]; [8] 97% | [5]; [7] 97% | [5]; [8] 97% | [6]; [7] 99% | [6]; [8] 99%
inactive: [1]; at 50.0 µM 36% | [2]; at 50.0 µM -19.1% | [3]; at 50.0 µM 7.1% | [4]; at 50.0 µM 10.8% | [5]; at 50.0 µM 12.4% | [6]; at 50.0 µM 19.1%
